Measured values: PubChem BioAssay (EPA / NIEHS)
Inconclusive results are not listed. Some structures have more than one record in an assay (separate samples or runs), and their calls can disagree. The source made the active and inactive calls. How the source made its calls: active means hit-call score of the fitted dose curve at least 0.9, where 1 is the maximum; inconclusive means response in the unintended direction; inactive means score below 0.9.

molecular target: Sodium channel protein type 1 subunit alpha (Rattus norvegicus) (UniProt P04774); test: NVS_IC_rNaCh_site2: NovaScreen (NVS) Ion Channel Assay for rat Sodium Channel, Site 2 (NaCh) (AID 2283322);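 further: hit means loss of radioligand binding signal relative to DMSO so AC50 marks displacement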
Outline: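 Membranes: rat forebrain. Format: competitive radioligand displacement, filter separation, scintillation readout, 1 h exposure. Primary screen in duplicate at 25 uM; actives retested in concentration series.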

SMILES	outcome	AC50
CCNC(=O)NC(=O)C(C#N)=NOC	inactive	
N#Cc1c[nH]cc1-c1cccc2c1OC(F)(F)O2	inactive	
N#Cc1c(Cl)cccc1Cl		38.2 µM (active)
Cc1cc(C)nc(Nc2ccccc2)n1	inactive	
CCN(CC)C(=O)C(C)Oc1cccc2ccccc12 (stereo unspecified)	inactive	
CCCN(CC)CC1COC2(CCC(C(C)(C)C)CC2)O1 (stereo unspecified)		0.822 µM (active)
CC(C)C1(C)N=C(c2ncccc2C(=O)O)NC1=O (stereo unspecified)	inactive	
Cn1c(-c2ccccc2)cc(-c2ccccc2)[n+]1C		2.36 µM (active)
CCCCC(C#N)(Cn1cncn1)c1ccc(Cl)cc1 (stereo unspecified)		25 µM (active)
CC(C)(C)C(=O)C(Oc1ccc(Cl)cc1)n1cncn1 (stereo unspecified)	inactive	

molecular target: rat Glutamate, AMPA Site (AMPA), Gria1 (gene 50592) (UniProt P19490); test: NVS_LGIC_rAMPA: NovaScreen (NVS) Ligand-Gated Ion Channel Assay for rat Glutamate, AMPA Site (AMPA) (AID 2283324)
Outline: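 Rat forebrain membranes; radioligand binding read 1 h after dosing by filtration and scintillation counting. Duplicate single-point screen at 25 uM, then concentration-response to 50 uM for threshold hits (e.g. 30% inhibition); loss of signal vs DMSO.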

rat Glutamate, AMPA Site (AMPA), Gria1 (gene 50592), sequence (P19490 whole entry, looked up): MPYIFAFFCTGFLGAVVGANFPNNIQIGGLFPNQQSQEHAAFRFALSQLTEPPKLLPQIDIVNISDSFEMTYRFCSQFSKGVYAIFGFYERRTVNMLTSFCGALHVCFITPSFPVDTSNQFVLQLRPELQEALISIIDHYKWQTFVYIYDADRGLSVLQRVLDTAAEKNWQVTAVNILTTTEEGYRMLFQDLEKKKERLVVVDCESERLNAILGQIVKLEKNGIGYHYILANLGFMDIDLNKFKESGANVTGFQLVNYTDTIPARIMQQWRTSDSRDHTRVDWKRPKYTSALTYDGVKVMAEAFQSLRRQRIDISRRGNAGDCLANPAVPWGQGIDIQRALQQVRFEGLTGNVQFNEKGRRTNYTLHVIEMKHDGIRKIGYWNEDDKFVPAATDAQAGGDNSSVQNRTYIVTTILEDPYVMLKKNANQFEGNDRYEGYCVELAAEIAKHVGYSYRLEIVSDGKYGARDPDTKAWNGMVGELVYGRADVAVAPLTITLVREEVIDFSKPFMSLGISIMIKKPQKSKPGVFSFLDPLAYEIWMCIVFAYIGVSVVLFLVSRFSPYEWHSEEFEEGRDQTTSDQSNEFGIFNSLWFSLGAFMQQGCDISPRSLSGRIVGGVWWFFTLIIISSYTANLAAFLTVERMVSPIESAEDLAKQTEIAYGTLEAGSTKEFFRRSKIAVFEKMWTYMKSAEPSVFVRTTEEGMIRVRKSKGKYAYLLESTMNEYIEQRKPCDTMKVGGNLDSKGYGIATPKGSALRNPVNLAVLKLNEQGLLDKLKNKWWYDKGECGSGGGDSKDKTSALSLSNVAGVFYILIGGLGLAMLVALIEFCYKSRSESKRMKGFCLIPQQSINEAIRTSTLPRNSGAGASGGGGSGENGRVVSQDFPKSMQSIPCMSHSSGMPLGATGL

SMILES	outcome
CCNC(=O)NC(=O)C(C#N)=NOC	inactive
C=C(C)CN(CC)c1c([N+](=O)[O-])cc(C(F)(F)F)cc1[N+](=O)[O-]	inactive
CN=C=S	inactive

molecular target: human Serotonin, 5-Hydroxytryptamine Receptor 3 (5HT3), HTR3A (gene 3359) (UniProt P46098); test: NVS_LGIC_h5HT3: NovaScreen (NVS) Ligand-Gated Ion Channel Assay for human Serotonin, 5-Hydroxytryptamine Receptor 3 (5HT3) (AID 2283325)
Procedure: NVS_LGIC_h5HT3 is a biochemical, single-readout assay that uses extracted gene-proteins from HEK293 in a cell-free assay. Measurements were taken 1 hour after chemical dosing in a 96-well plate.NVS_LGIC_h5HT3 is one of one assay component(s) measured or calculated from the NVS_LGIC_h5HT3 assay. It is designed to make measurements of radioligand binding, a form of binding reporter, as detected with scintillation counting signals by Filter-based radiodetection technology.Data from the assay component NVS_LGIC_h5HT3 was analyzed into 1 assay endpoint. This assay endpoint, NVS_LGIC_h5HT3, was analyzed in the positive analysis fitting direction relative to DMSO as the negative control and baseline of activity. Using a type of binding reporter, loss-of-signal activity can be used to understand changes in the binding as they relate to the gene HTR3A. Furthermore, this assay endpoint can be referred to as a primary readout, because the performed assay has only produced 1 assay endpoint. To generalize the intended target to other relatable targets, this assay endpoint is annotated to the ion channel intended target family, where the subfamily is ligand-gated ion channel.
Binding assays used specific radioligands (tritiated, iodinated) with non-radioactive competitive displacement ligands in agonist or antagonist protocols (as indicated) and various reference compounds and inhibitors to titrate specific binding to receptors and transporters. Most enzyme assays (CYPs, kinases, phosphatases, proteases, HDACs) used recombinant protein and specific substrates (fluorescence mostly, some colorimetric and radioactive) and inhibitors, followed by a biochemical separation of substrate and product. All assays for the biochemical HTS were initially run in duplicate at a single concentration (10 uM for CYP450 assays and 25 uM for all others). Assay-chemical combinations meeting a pre-defined threshold (e.g., 30% inhibition and other criteria defined below) were then run in singleton concentration-response format with maximum concentration of 20 uM for CYPs and 50 uM for all others. Each assay was run with positive and negative controls, and concurrent controls on every plate. The follow-up (secondary) screen tested active chemical-pairs in concentration series, as well as a few additional assays not tested in the primary screen, some selected negative inactives, and several cases re-run in the concentration series for confirmatory purposes.

human Serotonin, 5-Hydroxytryptamine Receptor 3 (5HT3), HTR3A (gene 3359), sequence (P46098 whole entry, looked up): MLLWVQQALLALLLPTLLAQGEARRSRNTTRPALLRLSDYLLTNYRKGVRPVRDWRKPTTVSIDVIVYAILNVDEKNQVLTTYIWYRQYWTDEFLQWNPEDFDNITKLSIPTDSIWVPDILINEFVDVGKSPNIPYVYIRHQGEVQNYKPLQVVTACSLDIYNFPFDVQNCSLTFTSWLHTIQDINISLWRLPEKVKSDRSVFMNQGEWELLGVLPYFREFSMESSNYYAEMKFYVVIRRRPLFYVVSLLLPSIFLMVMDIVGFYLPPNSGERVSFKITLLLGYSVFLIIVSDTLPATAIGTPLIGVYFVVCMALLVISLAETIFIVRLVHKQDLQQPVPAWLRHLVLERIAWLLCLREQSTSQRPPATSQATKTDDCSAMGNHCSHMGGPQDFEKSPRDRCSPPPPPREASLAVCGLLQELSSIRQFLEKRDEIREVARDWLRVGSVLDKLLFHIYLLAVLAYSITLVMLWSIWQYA

SMILES	outcome
Cc1c(COC(=O)[C@@H]2[C@H](/C=C(\Cl)C(F)(F)F)C2(C)C)cccc1-c1ccccc1	inactive
CC1(C)CCC(=Cc2ccc(Cl)cc2)C1(O)Cn1cncn1 (stereo unspecified)	inactive
CC1(C)C(C(=O)OC(C#N)c2cccc(Oc3ccccc3)c2)C1(C)C (stereo unspecified)	inactive
CS(=O)(=O)c1cc(C(F)(F)F)ccc1C(=O)c1cnoc1C1CC1	inactive

molecular target: rat Thyrotropin Releasing Hormone Receptor (TRH), Trhr (gene 25570) (UniProt Q01717); test: NVS_GPCR_rTRH: NovaScreen (NVS) G Protein-Coupled Receptor Assay for rat Thyrotropin Releasing Hormone Receptor (TRH) (AID 2283329);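 further: hit means lower bound tracer signal versus DMSO baseline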
Outline: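 Competitive radioligand binding on rat forebrain membrane preparations, with filtration and scintillation readout after 4 h. Primary testing in duplicate at 25 uM; actives confirmed in concentration-response. DMSO defined baseline.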

rat Thyrotropin Releasing Hormone Receptor (TRH), Trhr (gene 25570), sequence (Q01717 whole entry, looked up): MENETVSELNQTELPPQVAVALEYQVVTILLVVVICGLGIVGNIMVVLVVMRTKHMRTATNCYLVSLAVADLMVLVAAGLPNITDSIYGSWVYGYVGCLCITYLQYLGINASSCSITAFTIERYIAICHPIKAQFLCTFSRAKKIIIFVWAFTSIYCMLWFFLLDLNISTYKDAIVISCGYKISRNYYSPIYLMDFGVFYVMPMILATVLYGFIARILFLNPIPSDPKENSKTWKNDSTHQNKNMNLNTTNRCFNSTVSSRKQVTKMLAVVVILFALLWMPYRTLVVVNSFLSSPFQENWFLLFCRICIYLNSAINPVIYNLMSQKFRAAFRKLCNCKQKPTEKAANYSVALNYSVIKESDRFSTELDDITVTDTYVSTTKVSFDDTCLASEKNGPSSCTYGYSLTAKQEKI

SMILES	outcome	AC50
CCNC(=O)NC(=O)C(C#N)=NOC	inactive	
CC1(C)CON(Cc2ccccc2Cl)C1=O	inactive	
Cc1cnc(C2=NC(C)(C(C)C)C(=O)N2)c(C(=O)O)c1 (stereo unspecified)	inactive	
CCOC(=O)C(C)OC(=O)c1cc(Oc2ccc(C(F)(F)F)cc2Cl)ccc1[N+](=O)[O-] (stereo unspecified)	inactive	
CCOc1nc(F)cc2nc(S(=O)(=O)Nc3c(Cl)cccc3Cl)nn12	inactive	
Nc1c(Cl)c(Cl)nc(C(=O)O)c1Cl	inactive	
CCCCC(O)(Cn1cncn1)c1ccc(Cl)cc1Cl (stereo unspecified)	inactive	
CCN(CC)C(=O)C(C)Oc1cccc2ccccc12 (stereo unspecified)	inactive	42.2 µM (active)
CC(C)C1(C)N=C(c2ncccc2C(=O)O)NC1=O (stereo unspecified)	inactive	
COC(=O)c1c(C(F)F)nc(C(F)(F)F)c(C2=NCCS2)c1CC(C)C		25 µM (active)
CCOP(=S)(OCC)Oc1nc(Cl)n(C(C)C)n1	inactive	
Nc1cnn(-c2ccccc2)c(=O)c1Cl	inactive	

molecular target: human Androgen Receptor (AR), AR (gene 367) (UniProt P10275); test: NVS_NR_hAR: NovaScreen (NVS) Nuclear Receptor Binding Assay for human Androgen Receptor (AR) (AID 2283332)
Outline: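 Actives from a duplicate 25 uM single-point screen went on to concentration series. Read-out after 20 h was scintillation counting of displaced radioligand in LnCAP extract, with DMSO as baseline.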

human Androgen Receptor (AR), AR (gene 367), sequence (P10275 whole entry, looked up): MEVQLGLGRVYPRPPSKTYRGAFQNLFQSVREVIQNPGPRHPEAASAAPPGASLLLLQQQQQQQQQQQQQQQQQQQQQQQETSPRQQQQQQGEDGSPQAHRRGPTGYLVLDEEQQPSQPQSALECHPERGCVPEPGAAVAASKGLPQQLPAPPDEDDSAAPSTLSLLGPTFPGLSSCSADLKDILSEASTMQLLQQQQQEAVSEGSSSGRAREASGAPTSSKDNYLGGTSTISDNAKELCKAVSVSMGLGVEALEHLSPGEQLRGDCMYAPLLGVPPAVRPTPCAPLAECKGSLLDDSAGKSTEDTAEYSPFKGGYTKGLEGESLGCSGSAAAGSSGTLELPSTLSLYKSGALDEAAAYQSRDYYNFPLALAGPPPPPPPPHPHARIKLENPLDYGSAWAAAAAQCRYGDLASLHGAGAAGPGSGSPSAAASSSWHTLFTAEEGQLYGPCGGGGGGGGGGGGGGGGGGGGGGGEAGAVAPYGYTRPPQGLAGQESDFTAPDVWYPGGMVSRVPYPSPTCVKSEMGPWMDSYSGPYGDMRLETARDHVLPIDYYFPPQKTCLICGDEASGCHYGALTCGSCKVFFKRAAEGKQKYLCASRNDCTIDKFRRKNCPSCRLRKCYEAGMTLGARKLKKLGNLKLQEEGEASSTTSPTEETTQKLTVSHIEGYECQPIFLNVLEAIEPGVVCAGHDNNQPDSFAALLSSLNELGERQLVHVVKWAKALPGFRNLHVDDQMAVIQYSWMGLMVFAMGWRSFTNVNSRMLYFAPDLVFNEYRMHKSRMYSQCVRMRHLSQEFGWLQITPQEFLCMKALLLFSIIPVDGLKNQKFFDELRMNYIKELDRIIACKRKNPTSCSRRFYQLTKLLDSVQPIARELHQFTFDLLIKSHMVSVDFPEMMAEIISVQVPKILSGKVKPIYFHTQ

SMILES	AC50
CCCCC(O)(Cn1cncn1)c1ccc(Cl)cc1Cl (stereo unspecified)	18 µM (active)
CC1(C)CCC(=Cc2ccc(Cl)cc2)C1(O)Cn1cncn1 (stereo unspecified)	0.955 µM (active)
COP(=S)(OC)SCn1nnc2ccccc2c1=O	10.9 µM (active)

molecular target: Voltage-gated inwardly rectifying potassium channel KCNH2 (Homo sapiens) (UniProt Q12809); test: NVS_IC_hKhERGCh: NovaScreen (NVS) Ion Channel Assay for human Potassium Channel ERG (KhERGCh) (AID 2283333)
Procedure: NVS_IC_hKhERGCh is a biochemical, single-readout assay that uses extracted gene-proteins from CHO in a cell-free assay. Measurements were taken 0.75 hour after chemical dosing in a 48-well plate.NVS_IC_hKhERGCh is one of one assay component(s) measured or calculated from the NVS_IC_hKhERGCh assay. It is designed to make measurements of radioligand binding, a form of binding reporter, as detected with scintillation counting signals by Filter-based radiodetection technology.Data from the assay component NVS_IC_hKhERGCh was analyzed into 1 assay endpoint. This assay endpoint, NVS_IC_hKhERGCh, was analyzed in the positive analysis fitting direction relative to DMSO as the negative control and baseline of activity. Using a type of binding reporter, loss-of-signal activity can be used to understand changes in the binding as they relate to the gene KCNH2. Furthermore, this assay endpoint can be referred to as a primary readout, because the performed assay has only produced 1 assay endpoint. To generalize the intended target to other relatable targets, this assay endpoint is annotated to the ion channel intended target family, where the subfamily is potassium channel.
Binding assays used specific radioligands (tritiated, iodinated) with non-radioactive competitive displacement ligands in agonist or antagonist protocols (as indicated) and various reference compounds and inhibitors to titrate specific binding to receptors and transporters. Most enzyme assays (CYPs, kinases, phosphatases, proteases, HDACs) used recombinant protein and specific substrates (fluorescence mostly, some colorimetric and radioactive) and inhibitors, followed by a biochemical separation of substrate and product. All assays for the biochemical HTS were initially run in duplicate at a single concentration (10 uM for CYP450 assays and 25 uM for all others). […] Each assay was run with positive and negative controls, and concurrent controls on every plate. […]

Voltage-gated inwardly rectifying potassium channel KCNH2 (Homo sapiens), sequence (Q12809 whole entry, looked up): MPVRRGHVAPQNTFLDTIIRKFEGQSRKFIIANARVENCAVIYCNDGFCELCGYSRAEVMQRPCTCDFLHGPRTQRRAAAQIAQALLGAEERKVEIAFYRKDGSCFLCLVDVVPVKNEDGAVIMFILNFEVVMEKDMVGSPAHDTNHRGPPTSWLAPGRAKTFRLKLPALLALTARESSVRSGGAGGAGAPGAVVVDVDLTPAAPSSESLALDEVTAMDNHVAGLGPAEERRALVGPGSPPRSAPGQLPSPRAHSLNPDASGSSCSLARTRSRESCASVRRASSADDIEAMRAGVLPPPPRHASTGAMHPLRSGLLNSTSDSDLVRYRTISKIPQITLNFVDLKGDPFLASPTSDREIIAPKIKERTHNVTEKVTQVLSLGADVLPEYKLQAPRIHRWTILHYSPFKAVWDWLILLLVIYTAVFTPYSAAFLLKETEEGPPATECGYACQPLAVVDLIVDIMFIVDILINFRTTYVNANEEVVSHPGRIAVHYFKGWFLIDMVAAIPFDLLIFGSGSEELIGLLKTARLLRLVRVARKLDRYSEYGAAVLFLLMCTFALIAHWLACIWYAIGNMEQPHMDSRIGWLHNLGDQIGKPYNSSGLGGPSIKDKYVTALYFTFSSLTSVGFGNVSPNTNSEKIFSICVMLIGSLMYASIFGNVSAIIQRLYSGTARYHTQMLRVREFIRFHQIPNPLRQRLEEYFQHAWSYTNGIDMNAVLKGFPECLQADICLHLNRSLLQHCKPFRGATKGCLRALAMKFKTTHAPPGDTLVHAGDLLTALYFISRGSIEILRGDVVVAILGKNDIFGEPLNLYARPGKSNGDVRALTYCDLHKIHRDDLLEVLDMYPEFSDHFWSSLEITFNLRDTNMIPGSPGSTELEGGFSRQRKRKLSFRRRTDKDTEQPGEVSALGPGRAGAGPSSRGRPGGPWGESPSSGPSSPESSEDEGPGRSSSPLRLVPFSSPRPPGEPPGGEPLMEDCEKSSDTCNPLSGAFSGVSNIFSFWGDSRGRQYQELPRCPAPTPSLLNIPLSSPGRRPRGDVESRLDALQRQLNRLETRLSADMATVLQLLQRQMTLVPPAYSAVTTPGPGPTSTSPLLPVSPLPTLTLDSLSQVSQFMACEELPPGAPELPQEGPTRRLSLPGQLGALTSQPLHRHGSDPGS

SMILES	AC50	outcome
CCCCC(O)(Cn1cncn1)c1ccc(Cl)cc1Cl (stereo unspecified)	13.4 µM (active)	
CCCN(CC)CC1COC2(CCC(C(C)(C)C)CC2)O1 (stereo unspecified)	5.15 µM (active)	
CCCCC(C#N)(Cn1cncn1)c1ccc(Cl)cc1 (stereo unspecified)		inactive
